Results filed as inconclusive are left out. The source made the active and inactive calls. Unless noted, the call rests on the fitted dose curve; in most records, active means well fitted curve in the direction sought with a large enough effect in the repeat runs; inconclusive means weak or mixed curves; inactive means no such curve, though single readings can be large; an effect the other way counts as inactive or inconclusive.
How the values were obtained:
[1] = qHTS RealTime-Glo MT Cell Viability Assay in HEK293 cells - 0 hour (AID 1224880); further: top concentration of the series differs between compounds; nearly all actives have a fitted effect of over 45% in size
Method in brief: (§1)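 Viable HEK293 cells reduce a cell-permeant prosubstrate; the product diffuses out and is consumed by NanoLuc in the medium to give light. Compounds went in after a 5 h incubation and plates were read over the treatment course.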

[2] = A CellTox Green Cytotoxicity Assay to monitor cytotoxicity in HEK293 cells - 32 hour (AID 1224881); further: nearly all actives have a fitted effect of over 40% in size
Method in brief: (§2)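 Fluorescence intensity, read at 0, 8, 16, 24, 32 and 40 h of compound treatment, reflected dye binding to DNA of dead HEK293 cells; compounds (23 nL, DMSO) were added 5 h after plating cells with reagent.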

[3] = A CellTox Green Cytotoxicity Assay to monitor cytotoxicity in HepG2 cells - 0 hour (AID 1224882); further: nearly all actives have a fitted effect of over 35% in size
Method in brief: (§3)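 Using 1536-well format, dye-containing HepG2 suspension was seeded, allowed 5 h at 37 C/5% CO2, dosed by pintool with compounds, positive and negative controls, and imaged for fluorescence across 40 h.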

[4] = A CellTox Green Cytotoxicity Assay to monitor cytotoxicity in HepG2 cells - 32 hour (AID 1224883); further: nearly all actives have a fitted effect of over 50% in size
Method in brief: as §3

[5] = A CellTox Green Cytotoxicity Assay to monitor cytotoxicity in HEK293 cells - 8 hour (AID 1224884); further: nearly all actives have a fitted effect of over 35% in size
Method in brief: as §2

[6] = qHTS RealTime-Glo MT Cell Viability Assay in HepG2 cells - 16 hour (AID 1224885); further: nearly all actives have a fitted effect of over 50% in size
Method in brief: (§4)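 Viability was tracked continuously by NanoLuc luminescence from prosubstrate reduced by living HepG2 cells, at successive time points over 40 h of compound exposure. Cells with reagent were preincubated 5 h at 37 °C before compound addition.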

[7] = qHTS RealTime-Glo MT Cell Viability Assay in HEK293 cells - 8 hour (AID 1224887); further: top concentration of the series differs between compounds; nearly all actives have a fitted effect of over 50% in size
Method in brief: as §1

[8] = A CellTox Green Cytotoxicity Assay to monitor cytotoxicity in HEK293 cells - 16 hour (AID 1224888); further: nearly all actives have a fitted effect of over 35% in size
Method in brief: as §2

[9] = A CellTox Green Cytotoxicity Assay to monitor cytotoxicity in HepG2 cells - 8 hour (AID 1224890); further: nearly all actives have a fitted effect of over 45% in size
Method in brief: as §3

[10] = qHTS assay to identify small molecule antagonists of the estrogen receptor alpha (ER-alpha) signaling pathway using the BG1 cell line in the presence of 0.1 nM 17-beta-estradiol - cell viability counter screen (AID 1259241); further: nearly all actives have a fitted effect of over 40% in size
Method in brief: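 Viability in VM7Luc4E2 cells after 22 hr compound exposure under 0.1 nM 17beta-estradiol stimulation, by CellTiter-Fluor.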

[11] = qHTS assay to identify small molecule antagonists of the androgen receptor (AR) signaling pathway using the MDA cell line in the presence of 0.5 nM R1881 - cell viability counter screen (AID 1259242); further: nearly all actives have a fitted effect of over 45% in size
Method in brief: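 Viability of MDA-kb2 cells was multiplexed with the luciferase AR readout; after 16 hr with compounds and R1881 at 0.5 nM final, CellTiter-Fluor fluorescence was recorded.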

[12] = qHTS assay to identify small molecule antagonists of the sonic hedgehog signaling (Shh) pathway - cell viability counter screen (AID 1259367); further: nearly all actives have a fitted effect of over 55% in size
Method in brief: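 After a 4 hr settling period, 3T3 Gli1-Luc cells were treated with DMSO-dissolved chemicals and conditioned medium, kept 24 hr at 37C in 5% CO2, and assayed for viability by CellTiter-Fluor fluorescence following 1 hr reagent incubation.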

[13] = qHTS RealTime-Glo MT Cell Viability Assay in HEK293 cells - 24 hour (AID 1224886); further: top concentration of the series differs between compounds; nearly all actives have a fitted effect of over 50% in size
Method in brief: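 Viability tracked continuously by luminescence as live cells reduce a prosubstrate for NanoLuc; HEK293 cells preincubated 5 h, compound-treated at 37 C, and read at 0, 8, 16, 24, 32 and 40 h.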

[14] = qHTS RealTime-Glo MT Cell Viability Assay in HepG2 cells - 0 hour (AID 1224889); further: nearly all actives have a fitted effect of over 50% in size
Method in brief: as §4

[15] = qHTS assay to identify small molecule HDAC inhibitors (AID 1259364);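 further: wild-type HCT-116 cells with endogenous class I/II HDAC activity; top concentration of the series differs between compounds; nearly all actives have a fitted effect of over 45% in size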
Method in brief: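 Read-out: luminescence of HDAC-Glo I/II reagent, 30 min RT, reflecting class I/II deacetylase activity in whole HCT-116 cells pre-exposed 2 h to DMSO-dissolved compounds.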

[16] = qHTS assay to identify small molecule HDAC inhibitors - cell viability counter screen (AID 1259365)
Method in brief: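 Cytotoxicity was gauged in wild-type HCT-116 cells after a brief 2hr treatment with DMSO-dissolved compounds at 37C and 5% CO2, using CellTiter-Glo luminescence developed for 30min at room temperature.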

[17] = qHTS assay to identify small molecule agonists of the sonic hedgehog signaling (Shh) pathway - cell viability counter screen (AID 1259366); further: nearly all actives have a fitted effect of over 50% in size
Method in brief: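 Stable Gli1-Luc NIH/3T3 clone, 2,000 cells/well. Compound exposure 24hr at 37C. Read-out: CellTiter-Fluor fluorescence.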

[18] = biological target: Estrogen receptor (Homo sapiens) (UniProt P03372); test: qHTS assay to identify small molecule antagonists of the estrogen receptor alpha (ER-alpha) signaling pathway using the BG1 cell line in the presence of 0.1 nM 17-beta-estradiol (AID 1259244); further: nearly all actives have a fitted effect of over 50% in size
Method in brief: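 Estradiol at 0.1 nM (final) stimulates the endogenous ER-alpha of VM7Luc4E2 cells carrying an ERE-driven luciferase; compounds are co-incubated 22 h at 37C and luciferase output quantified by luminescence.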

[19] = biological target: Androgen receptor (Homo sapiens) (UniProt P10275); test: qHTS assay to identify small molecule antagonists of the androgen receptor (AR) signaling pathway using the MDA cell line in the presence of 0.5 nM R1881 (AID 1259243); further: nearly all actives have a fitted effect of over 50% in size
Method in brief: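 Reporter cells cultured without CO2 receive test chemicals, then 0.5 nM R1881 final; after 16 hr at 37C, ONE-Glo is added and light output recorded.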

[20] = qHTS assay to identify small molecule phospholipidosis (PLD) inducers (AID 1259344; active means well fitted curve in the direction sought with a large enough effect; an effect the other way counts as inactive or inconclusive)
Method in brief: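 HepG2 cells grown on collagen I take up LipidTOX Red while exposed to compound for 24 h; after fixation they are imaged at 20x and pit metrics are extracted.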
On the % scale 0 is the no-effect control and ±100 the full control effect.

Chain of Estrogen receptor (Homo sapiens) (P03372 whole entry, looked up): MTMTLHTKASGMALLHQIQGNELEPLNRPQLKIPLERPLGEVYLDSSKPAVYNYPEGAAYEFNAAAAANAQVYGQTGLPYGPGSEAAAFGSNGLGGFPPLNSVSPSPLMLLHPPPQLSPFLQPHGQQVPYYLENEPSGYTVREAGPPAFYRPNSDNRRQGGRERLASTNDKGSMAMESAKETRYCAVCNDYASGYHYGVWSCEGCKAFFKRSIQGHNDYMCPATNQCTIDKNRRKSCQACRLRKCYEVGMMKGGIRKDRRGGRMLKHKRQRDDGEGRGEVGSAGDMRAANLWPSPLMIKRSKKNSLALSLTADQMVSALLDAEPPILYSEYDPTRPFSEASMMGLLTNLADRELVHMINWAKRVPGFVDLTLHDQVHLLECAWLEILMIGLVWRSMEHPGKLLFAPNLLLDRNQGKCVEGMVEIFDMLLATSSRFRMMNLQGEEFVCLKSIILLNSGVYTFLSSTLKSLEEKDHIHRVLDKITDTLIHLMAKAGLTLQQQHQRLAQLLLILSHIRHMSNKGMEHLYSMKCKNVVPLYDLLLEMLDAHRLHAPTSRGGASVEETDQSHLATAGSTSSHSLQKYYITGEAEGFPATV
Chain of Androgen receptor (Homo sapiens) (P10275 whole entry, looked up): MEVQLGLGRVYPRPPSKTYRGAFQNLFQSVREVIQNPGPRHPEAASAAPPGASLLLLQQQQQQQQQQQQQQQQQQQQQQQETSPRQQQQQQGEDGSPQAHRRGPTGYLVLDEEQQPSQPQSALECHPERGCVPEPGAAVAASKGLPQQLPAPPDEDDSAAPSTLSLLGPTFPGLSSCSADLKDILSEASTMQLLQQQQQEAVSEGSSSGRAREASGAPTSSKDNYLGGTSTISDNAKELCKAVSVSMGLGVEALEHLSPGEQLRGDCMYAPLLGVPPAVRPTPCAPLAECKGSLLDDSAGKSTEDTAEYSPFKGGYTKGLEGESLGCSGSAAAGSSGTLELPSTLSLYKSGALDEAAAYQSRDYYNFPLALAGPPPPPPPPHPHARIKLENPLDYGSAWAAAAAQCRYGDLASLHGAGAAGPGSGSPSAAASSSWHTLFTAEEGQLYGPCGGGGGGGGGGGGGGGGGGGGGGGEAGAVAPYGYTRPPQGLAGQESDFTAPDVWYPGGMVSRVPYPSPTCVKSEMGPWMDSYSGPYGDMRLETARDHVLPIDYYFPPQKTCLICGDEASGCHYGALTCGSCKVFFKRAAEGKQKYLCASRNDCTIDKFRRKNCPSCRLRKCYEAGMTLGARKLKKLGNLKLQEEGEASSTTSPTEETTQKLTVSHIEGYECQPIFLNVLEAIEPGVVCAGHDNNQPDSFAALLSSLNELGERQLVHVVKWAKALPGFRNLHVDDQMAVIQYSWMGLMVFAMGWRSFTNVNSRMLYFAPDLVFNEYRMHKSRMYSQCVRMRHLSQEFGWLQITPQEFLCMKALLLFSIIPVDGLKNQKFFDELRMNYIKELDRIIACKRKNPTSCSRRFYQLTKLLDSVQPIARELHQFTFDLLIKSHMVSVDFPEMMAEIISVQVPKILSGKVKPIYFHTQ

COc1ccc(/C=C/c2cc(OC)cc(=O)o2)cc1
inactive: Potency [1] | Potency [2] | Potency [3] | Potency [4] | Potency [5] | outcome [6] | Potency [7] | Potency [8] | Potency [9] | Potency [10] | Potency [11] | Potency [12]

CCCCC(CC)COCCC#N (stereo not given)
inactive: Potency [1] | Potency [2] | Potency [3] | Potency [4] | Potency [5] | Potency [13] | Potency [7] | Potency [8] | Potency [14] | Potency [9] | Potency [10] | Potency [15] | outcome [16] | Potency [17] | Potency [12]

O=C(Cl)c1cc(Cl)cc(Cl)c1
inactive: Potency [1] | Potency [2] | Potency [3] | Potency [4] | Potency [5] | Potency [13] | Potency [7] | Potency [8] | Potency [14] | Potency [9] | Potency [10] | Potency [11] | Potency [18] | Potency [15] | outcome [16] | Potency [17]

CCCCOC(=O)C(C)Oc1ccc(Oc2ccc(C(F)(F)F)cn2)cc1 (stereo not given)
inactive: Potency [1] | Potency [2] | Potency [3] | Potency [4] | Potency [5] | outcome [6] | Potency [8] | Potency [14] | Potency [9] | Potency [10] | Potency [11] | Potency [18] | Potency [15] | outcome [16] | Potency [17] | Potency [12]

COc1ccc(/C=C/S(=O)(=O)NC(=O)c2ccc(C)cc2Cl)cc1
inactive: Potency [1] | Potency [2] | Potency [3] | Potency [4] | Potency [5] | Potency [13] | Potency [7] | Potency [8] | Potency [14] | Potency [9] | Potency [10] | Potency [11] | outcome [16] | Potency [17] | Potency [12]

CC(C)=CCC[C@H](C)CCO
inactive: Potency [1] | Potency [2] | Potency [3] | Potency [4] | Potency [5] | outcome [6] | Potency [13] | Potency [7] | Potency [14] | Potency [10] | Potency [11] | Potency [15] | outcome [16] | Potency [17] | Potency [12]

CC1(C)CC(O)CC(C)(C)N1[O]
inactive: Potency [1] | Potency [2] | Potency [3] | Potency [4] | Potency [5] | outcome [6] | Potency [13] | Potency [7] | Potency [14] | Potency [9] | Potency [10] | Potency [18] | Potency [17]

O=C(O)c1cc(C(=O)O)c(C(=O)O)cc1C(=O)O
inactive: Potency [1] | Potency [2] | Potency [3] | Potency [4] | Potency [5] | Potency [13] | Potency [7] | Potency [8] | Potency [14] | Potency [9] | Potency [10] | Potency [11] | Potency [19] | Potency [18] | Potency [15] | outcome [16] | Potency [17] | Potency [12]

CC(=O)Nc1ccn(C2COC(COC(=O)c3ccccc3)O2)c(=O)n1 (stereo not given)
inactive: Potency [1] | Potency [2] | Potency [3] | Potency [4] | Potency [5] | Potency [13] | Potency [7] | Potency [8] | Potency [14] | Potency [9] | Potency [10] | Potency [11] | PLD induction [20] 1.43% [at 1.53 µM] | Potency [15] | Potency [17]
